Data as given in the supplement of paper PMC7156485.
± gives the standard deviation of the averaged measurements.

Tests used:
Details in all cases: concentration: 10 µM; 24 h
HCC1569 [1] = assay: cell number relative to DMSO (% of DMSO); higher = more cells (less growth inhibition / toxicity)
Procedure, shortened: (§1)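 In 384-well plates holding 800 HCC1569 or TDF cells per well in RPMI with 10% FBS, compounds were tested at 10 µM for 24 h at 37 °C in triplicate. Fixation used 3.7% formaldehyde. Staining used a rabbit anti-H1.0 antibody with an AlexaFluor 647 secondary, plus DAPI. Each value, H1.0 nuclear intensity or cell number, is a median of replicates shown as percent of the plate control, and HCC1569 values were smoothed for positional effects.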

TDF [2] = assay: as above
Procedure, shortened: as §1

TDF [3] = assay: H1.0 immunofluorescence intensity relative to DMSO (% of DMSO); higher = stronger H1.0 induction, active = 120 or more
Procedure, shortened: as §1

HCC1569 [4] = assay: H1.0 immunofluorescence intensity relative to DMSO (% of DMSO); higher = stronger H1.0 induction, active = 140 or more
Procedure, shortened: as §1
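Throughout, for H1.0 immunofluorescence intensity relative to DMSO: TDF is a line of transformed human dermal fibroblasts of mesenchymal origin.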
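Throughout, for cell number relative to DMSO: TDF denotes transformed human dermal fibroblasts of mesenchymal origin.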

SMILES	cell number (HCC1569 [1])	cell number (TDF [2])	H1.0 immunofluorescence intensity (TDF [3])	H1.0 immunofluorescence intensity (HCC1569 [4])
O=C(O)COc1ccc(C(=O)c2cccs2)c(Cl)c1Cl [[2,3-dichloro-4-(2-thienylcarbonyl)phenoxy]acetic acid]	106	99.8	95.1 (inactive)	109 (inactive)
O=C(C=Cc1ccc(O)c(O)c1)OC(Cc1ccc(O)c(O)c1)C(=O)O (stereo not given) [Rosmarinic acid]	104 ± 2.8	101 ± 6.3	97.7 (inactive)	98.7 (inactive)
c1ccc2c(Cc3c[nH]c4ccccc34)c[nH]c2c1 [Diindolylmethane]	100.67 ± 0.0078	97.9 ± 2.8	98.8 (inactive)	91.6 (inactive)
CC1C(=O)OC2CC34C5CC(C(C)(C)C)C36C(OC(=O)C6O)OC4(C(=O)O5)C21O (stereo not given) [Ginkgolide A]	99.6 ± 1.2	99 ± 3	92.3 (inactive)	95.8 (inactive)
CCCC(=O)O[C@]1(C(=O)CO)CC[C@H]2[C@@H]3CCC4=CC(=O)CC[C@]4(C)[C@H]3[C@@H](O)C[C@@]21C [(11beta)-11,21-dihydroxy-3,20-dioxopregn-4-en-17-yl butyrate]	97.4	106	84.9 (inactive)	102 (inactive)
CSCC[C@@H](C=O)NC(=O)[C@H](CC(C)C)NC(=O)[C@H](CC(C)C)NC(C)=O	99.2	95.5	96.4 (inactive)	92.2 (inactive)
COc1cc2c(cc1OC)C(c1ccccc1)CN(C)CC2.O=C(O)C=CC(=O)O (stereo not given)	101	98.3	94.3 (inactive)	92.5 (inactive)
NC(N)=Nc1nc(CSCCC(N)=NS(N)(=O)=O)cs1	103	110	91.1 (inactive)	108 (inactive)
Oc1cc(O)cc(C=Cc2ccc(O)c(O)c2)c1 [Piceatannol]	90.4 ± 5.3	93.7 ± 4.5	97.2 (inactive)	114 (inactive)
C=CCc1ccccc1OCC(O)CNC(C)C.Cl (stereo not given) [Alprenolol hydrochloride]	96.8	91	103 (inactive)	104 (inactive)
Cl.NCCS [Cysteamine hydrochloride]	101	99.7	91.2 (inactive)	101 (inactive)
COC(=O)Nc1nc2ccc(Sc3ccccc3)cc2[nH]1 [Fenbendazole]	64	95.7	99.2 (inactive)	177 (active)
CCN(CC)CCOC(=O)c1cc(Cl)c(N)cc1OC.Cl [SDZ-205,557 hydrochloride]	105	98.8	85.4 (inactive)	86.8 (inactive)
Cc1nc(N)sc1-c1ccnc(Nc2ccc(N3CCOCC3)cc2)n1	62.2	42.5	105 (inactive)	99.1 (inactive)
CCCCCCCCCCC1=C(C)C(=O)C(OC)=C(OC)C1=O [Decylubiquinone]	101	89.2	94.8 (inactive)	91.8 (inactive)
COc1ccc(N2C(=O)CSC2c2cccc(Br)c2)c(OC)c1 (stereo not given)	59.5	10.8	156 (active)	146 (active)
CCCCCC(O)C=CC1C(O)CC(O)C1CC(=O)CCCCC(=O)O (stereo not given) [6-Keto-prostaglandin F1a]	101	91.3	102 (inactive)	108 (inactive)
CNCCCC12CCC(c3ccccc31)c1ccccc12.Cl [Maprotiline.HCl]	100	90.4	94.5 (inactive)	119 (inactive)
NCCCCN=C(N)N.O=S(=O)(O)O [Agmatine sulfate]	106	98.2	88.7 (inactive)	92.4 (inactive)
C=CC1CN2CCC1CC2C(O)c1ccnc2ccc(OC)cc12.C=CC1CN2CCC1CC2C(O)c1ccnc2ccc(OC)cc12.O=S(=O)(O)O (stereo not given) [Quinidine sulfate]	99	99.9	95.4 (inactive)	112 (inactive)
O=C(O)/C=C/c1ccc(O)c(O)c1 [Caffeic acid]	98.5 ± 1.5	99.8 ± 4.1	94.5 (inactive)	96.2 (inactive)
CC(=O)Oc1ccccc1C(=O)O [Acetylsalicylic acid]	101	98.8	89.6 (inactive)	88.3 (inactive)
O=C(O)c1cc(-c2ccc(F)cc2F)ccc1O [Diflunisal]	102	100	96.1 (inactive)	115 (inactive)
COc1ccc(C2CC(=O)c3c(O)cc(OC4OC(COC5OC(C)C(O)C(O)C5O)C(O)C(O)C4O)cc3O2)cc1O (stereo not given) [Hesperidine]	107	102	93.2 (inactive)	84.8 (inactive)
O=Cc1c2[nH]c3ccccc3c2cc2[nH]c3ccccc3c12 [6-Formylindolo [3,2-B] carbazole]	101	99	91.4 (inactive)	100 (inactive)

SMILES	cell number (HCC1569 [1])	cell number (TDF [2])	H1.0 immunofluorescence intensity (TDF [3])	H1.0 immunofluorescence intensity (HCC1569 [4])
CCCCCC(O)C=CC=CCCCCCCCC(=O)O (racemic)	102	107	95.9 (inactive)	101 (inactive)
CC(C)NCC(O)c1ccc(NS(C)(=O)=O)cc1.Cl (stereo not given) [Sotalol.HCl]	102	111	88.1 (inactive)	99 (inactive)
Cl.O=C(O)C1CCCN(CCC=C(c2ccccc2)c2ccccc2)C1 (stereo not given)	97.9	92.7	98.1 (inactive)	98.1 (inactive)
CN(C)CCC=C1c2ccccc2CCc2ccccc21.Cl [Amitriptyline hydrochloride]	100	100	104 (inactive)	94.1 (inactive)
C#CC1(O)CCC2C3CCC4=Cc5oncc5CC4(C)C3CCC21C (stereo not given) [Danazol]	97.02 ± 0.7	98.36 ± 0.75	95.4 (inactive)	100 (inactive)
COc1cc(/C=C/C(=O)O)ccc1O [Ferulic acid]	102	97.3	101 (inactive)	92.2 (inactive)
CCC(c1ccc(O)cc1)C(CC)c1ccc(O)cc1 (stereo not given) [Hexestrol]	100	102	94.1 (inactive)	119 (inactive)
c1ccc(-c2ccccn2)nc1 [2,2'-Bipyridyl]	107	95	104 (inactive)	102 (inactive)
Clc1ccc2c(c1)C(N1CCNCC1)=Nc1ccccc1O2 [Amoxapine]	99.54 ± 0.74	99.9 ± 2.6	99.7 (inactive)	108 (inactive)
CNC(CC(C)C)C(=O)NC1C(=O)NC(CC(N)=O)C(=O)NC2C(=O)NC3C(=O)NC(C(=O)NC(C(=O)O)c4cc(O)cc(O)c4-c4cc3ccc4O)C(O)c3ccc(c(Cl)c3)Oc3cc2cc(c3OC2OC(CO)C(O)C(O)C2OC2CC(C)(N)C(O)C(C)O2)Oc2ccc(cc2Cl)C1O.Cl (stereo not given) [Vancomycin hydrochloride from Streptomyces orientalis]	99.6	108	90.4 (inactive)	101 (inactive)
CC(=O)Nc1nc(C)c(S(=O)(=O)Nc2ccc(C(O)(C(F)(F)F)C(F)(F)F)cc2)s1	97.5	109	85.1 (inactive)	111 (inactive)
COC(=O)C1=C(C)NC(C)=C(C(=O)OCCN2CCN(C(c3ccccc3)c3ccccc3)CC2)C1c1cccc([N+](=O)[O-])c1 (stereo not given) [Manidipine]	106	109	90.4 (inactive)	111 (inactive)
C[N+]1(C)CCC(OC(=O)C(c2ccccc2)c2ccccc2)CC1.[I-] [4-DAMP methiodide]	100	105	98.6 (inactive)	101 (inactive)
Cc1ncc(Cl)cc1NCc1ccc(C(=O)N[C@@H](CC2CCCC2)C(=O)NC2CC2)s1	96.6	96.1	99.9 (inactive)	101 (inactive)
CCCCCCCCC=CCCCCCCCC(=O)O [Oleic Acid]	105	103	91.8 (inactive)	87.8 (inactive)
Cl.O=C1CC2(CCCC2)CC(=O)N1CCCCN1CCN(c2ncccn2)CC1 [Buspirone hydrochloride]	97.6	96.8	94.3 (inactive)	97 (inactive)
CC(N)C1CCC(C(=O)Nc2ccncc2)CC1.Cl.Cl (stereo not given)	110	106	87.3 (inactive)	90.1 (inactive)
COC12C(COC(N)=O)C3=C(C(=O)C(C)=C(N)C3=O)N1CC1NC12 (stereo not given) [Mitomycin C]	73.2 ± 6	47.6 ± 1.8	105 (inactive)	96.2 (inactive)
O=C(CCCc1ccc(-c2ccccc2F)cc1)Nc1ccc(O)cc1 [MK2a Inhibitor]	79	11.1	157 (active)	129 (inactive)
CC1CNc2c(cccc2S(=O)(=O)N[C@@H](CCCN=C(N)N)C(=O)N2CC[C@@H](C)C[C@@H]2C(=O)O)C1.O (stereo not given in full)	102	104	89.5 (inactive)	105 (inactive)
CCCCN(CCCC)CC(O)c1cc(Cl)cc2c1-c1ccc(Cl)cc1/C2=C/c1ccc(Cl)cc1 (stereo not given)	103	108	90.7 (inactive)	104 (inactive)
Nc1ccccc1NC(=O)CCCCCCC(=O)Nc1ccccc1 [N~1~-(2-aminophenyl)-N~8~-phenyloctanediamide]	98.8	89.4	92.6 (inactive)	145 (active)
CCCCCC=CC=C1C(=O)C=CC1CC=CCCCC(=O)O (stereo not given) [15d-Prostaglandin J2]	98.9	102	97.5 (inactive)	104 (inactive)
CS(=O)(=O)Nc1ccc(-c2coc3cc(OCc4cccc(C(=O)O)c4)ccc3c2=O)cc1	101	109	90.9 (inactive)	107 (inactive)
CC(=O)Oc1ccccc1C(=O)O [Acetylsalicylic Acid]	101	99	96.1 (inactive)	102 (inactive)
